Data on nine compounds can be found in PubChem BioAssay (NCI).

Among the test systems are DU-145 prostate; K-562 leukemia; MALME-3M melanoma; MDA-MB-231 breast; RXF 393 renal; SF-268 CNS; SF-295 CNS; SF-539 CNS; UACC-257 melanoma; M14 melanoma.
What all share (assay): NCI-60 one-dose screen, 48 h (100 = growth as untreated, 0 = no growth, -100 = all killed)

Values joined by “and” are separate entries in the source; they are usually repeats but may differ in a detail not shown here. Identical values can stand only once. About 83,000 compounds went through this panel and 20% of them were active in at least one assay; those are over-represented in the sample as a whole.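 Treatment: one concentration, 48 hours, 96-well format. Scoring: percent growth, with anything below 10 considered active.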 Active and inactive are the calls of the source.

With `CCCCCn1sc(=O)n(Cc2ccc(CNC(=O)C(C)c3ccc(CC(C)C)cc3)cc2)c1=O` (stereo unspecified), the growth in the assay with DU-145 prostate (10 µM unless noted) was 99.9% (inactive) and -93.4% (active); in the assay with K-562 leukemia (10 µM unless noted) it was 2.12% (active); in the assay on MALME-3M melanoma (10 µM unless noted), 99.8% (inactive) and -72.1% (active); in the assay with MDA-MB-231 breast (10 µM unless noted), 93.3% (inactive) and -54.7% (active); in the assay on RXF 393 renal (10 µM unless noted), -91.7% (active); in the assay on SF-268 CNS (10 µM unless noted) it was 94.5% (inactive) and -59.7% (active). In addition, the growth was 94.3% (inactive) and 47.1% (inactive) in the assay on SF-295 CNS (10 µM unless noted); 93.6% (inactive) and -92.8% (active) in the assay on SF-539 CNS (10 µM unless noted); 96.7% (inactive) and -19.5% (active) with UACC-257 melanoma (10 µM unless noted).
Take `Cc1cc(=O)[nH]c(O)c1C#N`: the growth in the assay with DU-145 prostate (10 µM unless noted) was 112% (inactive) and 106% (inactive); in the assay with K-562 leukemia (10 µM unless noted), 106% (inactive) and 112% (inactive); in the assay on MALME-3M melanoma (10 µM unless noted) it was 98% (inactive) and 103% (inactive); in the assay on MDA-MB-231 breast (10 µM unless noted), 107% (inactive) and 109% (inactive); in the assay with RXF 393 renal (10 µM unless noted), 106% (inactive); in the assay on SF-268 CNS (10 µM unless noted) it was 109% (inactive) and 101% (inactive). The growth with SF-295 CNS (10 µM unless noted) was 99.6% (inactive) and 98.5% (inactive); in the assay on SF-539 CNS (10 µM unless noted) it was 97.8% (inactive) and 105% (inactive); in the assay with UACC-257 melanoma (10 µM unless noted), 99.4% (inactive) and 103% (inactive).
Take `CC(C)(C)c1cc(NC(=O)Cc2ccc(-c3cnc4cc(-c5cnn(CCN6CCOCC6)c5)ccc4n3)cc2)no1`: the growth with DU-145 prostate (10 µM) is 23.7% (inactive); in the assay on DU-145 prostate (30 µM), 19.8% (inactive); with K-562 leukemia (10 µM) it was 2.41% (active); in the assay on K-562 leukemia (30 µM) it was -1.34% (active); in the assay on MALME-3M melanoma (10 µM), -5.96% (active); in the assay on MALME-3M melanoma (30 µM), -9.19% (active). Also, the growth in the assay on MDA-MB-231 breast (10 µM) is 9.54% (active); in the assay with MDA-MB-231 breast (30 µM), 14.9% (inactive); in the assay with RXF 393 renal (10 µM unless noted), -20.5% (active); with SF-268 CNS (10 µM), 19.9% (inactive); in the assay on SF-268 CNS (30 µM), 24.7% (inactive); in the assay on SF-295 CNS (10 µM), 21.4% (inactive). For the same compound, the growth with SF-295 CNS (30 µM) is 15.4% (inactive); with SF-539 CNS (10 µM), -5.64% (active); in the assay with SF-539 CNS (30 µM) it was -9.45% (active); in the assay on UACC-257 melanoma (10 µM) it was 27.1% (inactive); in the assay with UACC-257 melanoma (30 µM), 31% (inactive); with M14 melanoma (10 µM unless noted), 15% (inactive).
As for `CCCCOc1cc(C(=O)NCCN(CC)CC)c2ccccc2n1`, the growth in the assay with DU-145 prostate (10 µM unless noted) was 109% (inactive) and 106% (inactive); with K-562 leukemia (10 µM unless noted), 92.4% (inactive) and 104% (inactive); in the assay with MALME-3M melanoma (10 µM unless noted) it was 93% (inactive) and 106% (inactive); in the assay with MDA-MB-231 breast (10 µM unless noted) it was 86.5% (inactive) and 96.9% (inactive); in the assay on RXF 393 renal (10 µM unless noted) it was 80.7% (inactive) and 94% (inactive); in the assay on SF-268 CNS (10 µM unless noted), 103% (inactive) and 101% (inactive). The growth in the assay with SF-295 CNS (10 µM unless noted) was 92.5% (inactive) and 97.5% (inactive); in the assay with SF-539 CNS (10 µM unless noted) it was 95.2% (inactive) and 106% (inactive); with UACC-257 melanoma (10 µM unless noted), 62.2% (inactive).
As to `CCN(CC)CCCC(C)N(Cc1ccccc1)CC(O)c1ccc(Cl)cc1` (stereo unspecified), the growth with DU-145 prostate (10 µM unless noted) is 109% (inactive) and 106% (inactive); in the assay on K-562 leukemia (10 µM unless noted), 100% (inactive) and 106% (inactive); in the assay on MALME-3M melanoma (10 µM unless noted) it was 103% (inactive); in the assay on MDA-MB-231 breast (10 µM unless noted) it was 114% (inactive) and 105% (inactive); in the assay with RXF 393 renal (10 µM unless noted), 101% (inactive) and 106% (inactive); in the assay on SF-268 CNS (10 µM unless noted), 102% (inactive) and 100% (inactive). In addition, the growth was 103% (inactive) and 96% (inactive) in the assay on SF-295 CNS (10 µM unless noted); 111% (inactive) and 95.9% (inactive) with SF-539 CNS (10 µM unless noted); 102% (inactive) and 105% (inactive) with UACC-257 melanoma (10 µM unless noted).
As for `Oc1c(CN2CCCCC2)ccc2cccnc12`, the growth with DU-145 prostate (10 µM unless noted) was 67.9% (inactive) and 53.7% (inactive); in the assay with K-562 leukemia (10 µM unless noted), 28.8% (inactive) and 30.6% (inactive); with MALME-3M melanoma (10 µM unless noted), 88.1% (inactive) and 82.5% (inactive); in the assay on MDA-MB-231 breast (10 µM unless noted), 53.2% (inactive) and 46.9% (inactive); in the assay with RXF 393 renal (10 µM unless noted), 85.1% (inactive) and 3.68% (active); in the assay on SF-268 CNS (10 µM unless noted), 69.3% (inactive) and 47.6% (inactive). Moreover, the growth in the assay on SF-295 CNS (10 µM unless noted) was 37.1% (inactive); with SF-539 CNS (10 µM unless noted), 74.7% (inactive) and 57% (inactive); with UACC-257 melanoma (10 µM unless noted), 77.1% (inactive) and 71.6% (inactive).
Turning to `N=C1N=C(N)CS1`, the growth in the assay on DU-145 prostate (10 µM unless noted) is 115% (inactive); in the assay on K-562 leukemia (10 µM unless noted) it was 105% (inactive); in the assay with MALME-3M melanoma (10 µM unless noted) it was 114% (inactive); in the assay with MDA-MB-231 breast (10 µM unless noted), 115% (inactive); in the assay on RXF 393 renal (10 µM unless noted), 99.4% (inactive); in the assay on SF-268 CNS (10 µM unless noted) it was 107% (inactive). For the same compound, the figures for the growth in the assay on SF-295 CNS (10 µM unless noted), in the assay on SF-539 CNS (10 µM unless noted) and in the assay on UACC-257 melanoma (10 µM unless noted) were 96.5% (inactive), 110% (inactive) and 106% (inactive), respectively.
For the compound `O=[N+]([O-])c1ccccc1/C=N\Nc1ccccc1`, the growth in the assay with DU-145 prostate (10 µM unless noted) was 97.7% (inactive) and 103% (inactive); in the assay on K-562 leukemia (10 µM unless noted) it was 37.9% (inactive) and 40.2% (inactive); in the assay with MALME-3M melanoma (10 µM unless noted), 98.7% (inactive) and 116% (inactive); with MDA-MB-231 breast (10 µM unless noted), 74.1% (inactive) and 65% (inactive); in the assay on RXF 393 renal (10 µM unless noted) it was 110% (inactive) and 105% (inactive); in the assay with SF-268 CNS (10 µM unless noted), 78.5% (inactive) and 89.5% (inactive). The growth in the assay with SF-295 CNS (10 µM unless noted) was 102% (inactive) and 76.9% (inactive); in the assay with SF-539 CNS (10 µM unless noted), 88.1% (inactive) and 106% (inactive); in the assay on UACC-257 melanoma (10 µM unless noted), 94.3% (inactive) and 103% (inactive).
As for `CC1(C)OB(c2ccc(Cn3cc(F)c(=O)[nH]c3=O)cc2)OC1(C)C`, the growth is 113% (inactive) in the assay with DU-145 prostate (10 µM); 84% (inactive) in the assay with DU-145 prostate (50 µM); 110% (inactive) with K-562 leukemia (10 µM); 29.7% (inactive) in the assay with K-562 leukemia (50 µM); 97.2% (inactive) with MALME-3M melanoma (10 µM); 44.7% (inactive) in the assay on MALME-3M melanoma (50 µM). Besides, the growth in the assay with MDA-MB-231 breast (10 µM) was 124% (inactive); with MDA-MB-231 breast (50 µM) it was 86.1% (inactive); with RXF 393 renal (10 µM) it was 99.7% (inactive); in the assay on RXF 393 renal (50 µM), 59.9% (inactive); in the assay on SF-268 CNS (10 µM), 94.7% (inactive); in the assay with SF-268 CNS (50 µM) it was 68.7% (inactive). The growth is 102% (inactive) in the assay with SF-295 CNS (10 µM); 85.5% (inactive) in the assay on SF-295 CNS (50 µM); 101% (inactive) with SF-539 CNS (10 µM); 61.4% (inactive) in the assay with SF-539 CNS (50 µM); 103% (inactive) in the assay with UACC-257 melanoma (10 µM); 67.3% (inactive) in the assay with UACC-257 melanoma (50 µM). Further, the growth in the assay on M14 melanoma (10 µM) is 103% (inactive); in the assay with M14 melanoma (50 µM), 44.9% (inactive).
